# What was measured:
# Assay in all cases: DAPPL (digital affinity profiling via proximity ligation, sequencing); 10 mM Tris-HCl pH 7.5, 50 mM NaCl, 1 mM DTT, 4% glycerol, room temperature, 30 min; GST-TFs on glutathione beads, 16-mer random dsDNA library, 0.1% formaldehyde crosslink after washing; high values mean tight binding
# [1] = target: T1, FEV (Homo sapiens, UniProt Q99581 1-238); settings: protein: recombinant; tags: N-terminal GST; dsDNA, one strand shown
# T1 sequence: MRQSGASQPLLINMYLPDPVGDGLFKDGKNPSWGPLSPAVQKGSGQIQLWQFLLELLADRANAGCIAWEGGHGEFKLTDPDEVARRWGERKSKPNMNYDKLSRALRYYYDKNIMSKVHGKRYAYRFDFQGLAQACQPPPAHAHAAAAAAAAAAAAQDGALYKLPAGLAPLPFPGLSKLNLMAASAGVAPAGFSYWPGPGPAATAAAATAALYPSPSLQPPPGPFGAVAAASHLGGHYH
# Summary of the method: (§1)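 Binding signal is each hexamer's read frequency for a factor divided by its frequency in the tag-only sample. The factors were GST-fused human transcription factors from yeast, captured on glutathione beads, DNA-barcoded and pooled with that sample. Pools were incubated with 200 nmole of a random double-stranded 16-mer DNA library in Tris/NaCl/DTT/glycerol buffer at room temperature for 30 min, then washed, crosslinked with 0.1% formaldehyde, proximity-ligated with BsaI/T4 ligase (1 h, 37 °C), PCR-amplified and sequenced on an Illumina NextSeq500.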
# [2] = target: ETV5 (Homo sapiens, UniProt P41161 1-510); settings: protein: recombinant; tags: N-terminal GST; dsDNA, one strand shown
# Chain of ETV5 (P41161 whole entry): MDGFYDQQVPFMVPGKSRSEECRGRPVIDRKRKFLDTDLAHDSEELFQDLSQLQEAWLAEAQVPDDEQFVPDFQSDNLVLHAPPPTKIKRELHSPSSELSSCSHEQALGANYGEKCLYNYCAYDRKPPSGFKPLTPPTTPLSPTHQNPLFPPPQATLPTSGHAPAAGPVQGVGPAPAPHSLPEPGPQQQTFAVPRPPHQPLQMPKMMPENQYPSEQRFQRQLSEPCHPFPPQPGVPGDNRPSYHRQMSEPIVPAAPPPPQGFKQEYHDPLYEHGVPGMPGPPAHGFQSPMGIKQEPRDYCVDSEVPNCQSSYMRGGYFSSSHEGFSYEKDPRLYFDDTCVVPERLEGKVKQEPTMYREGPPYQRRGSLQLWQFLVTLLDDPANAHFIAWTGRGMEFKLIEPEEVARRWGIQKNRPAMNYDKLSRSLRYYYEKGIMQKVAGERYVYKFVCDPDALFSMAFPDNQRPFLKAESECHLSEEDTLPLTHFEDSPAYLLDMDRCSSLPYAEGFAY
# Summary of the method: as §1
# [3] = target: HSF1 (Homo sapiens, UniProt Q00613 1-529); settings: protein: recombinant; tags: N-terminal GST; chain copies: 3; dsDNA, one strand shown
# Chain of HSF1 (Q00613 whole entry): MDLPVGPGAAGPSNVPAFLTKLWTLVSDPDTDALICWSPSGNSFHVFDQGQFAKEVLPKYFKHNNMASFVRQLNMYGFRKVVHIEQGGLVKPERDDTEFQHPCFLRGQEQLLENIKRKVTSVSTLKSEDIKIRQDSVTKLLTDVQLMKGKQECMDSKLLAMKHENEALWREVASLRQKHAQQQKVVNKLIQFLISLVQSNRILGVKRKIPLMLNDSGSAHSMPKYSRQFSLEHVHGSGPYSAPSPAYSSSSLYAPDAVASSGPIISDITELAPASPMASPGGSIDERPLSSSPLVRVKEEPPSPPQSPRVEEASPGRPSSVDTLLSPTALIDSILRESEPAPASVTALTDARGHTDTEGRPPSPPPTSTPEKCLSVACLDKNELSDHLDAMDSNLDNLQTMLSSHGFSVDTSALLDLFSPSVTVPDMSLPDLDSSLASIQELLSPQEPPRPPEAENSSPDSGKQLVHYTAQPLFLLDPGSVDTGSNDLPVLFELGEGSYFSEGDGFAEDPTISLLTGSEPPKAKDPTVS
# Summary of the method: as §1
# [4] = target: T2, SPIC (Homo sapiens, UniProt Q8N5J4 1-248); settings: protein: recombinant; tags: N-terminal GST; dsDNA, one strand shown
# T2 sequence: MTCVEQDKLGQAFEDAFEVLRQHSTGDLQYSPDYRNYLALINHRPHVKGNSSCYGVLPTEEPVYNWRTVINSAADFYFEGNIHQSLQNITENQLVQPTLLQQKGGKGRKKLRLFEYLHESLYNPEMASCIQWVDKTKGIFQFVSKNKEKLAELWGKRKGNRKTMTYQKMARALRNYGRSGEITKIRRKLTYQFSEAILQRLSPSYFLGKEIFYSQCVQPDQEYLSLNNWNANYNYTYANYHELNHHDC
# Summary of the method: as §1
# [5] = target: ELF4 (Homo sapiens, UniProt Q99607 1-663); settings: protein: recombinant; tags: N-terminal GST; dsDNA, one strand shown
# Chain of ELF4 (Q99607 whole entry): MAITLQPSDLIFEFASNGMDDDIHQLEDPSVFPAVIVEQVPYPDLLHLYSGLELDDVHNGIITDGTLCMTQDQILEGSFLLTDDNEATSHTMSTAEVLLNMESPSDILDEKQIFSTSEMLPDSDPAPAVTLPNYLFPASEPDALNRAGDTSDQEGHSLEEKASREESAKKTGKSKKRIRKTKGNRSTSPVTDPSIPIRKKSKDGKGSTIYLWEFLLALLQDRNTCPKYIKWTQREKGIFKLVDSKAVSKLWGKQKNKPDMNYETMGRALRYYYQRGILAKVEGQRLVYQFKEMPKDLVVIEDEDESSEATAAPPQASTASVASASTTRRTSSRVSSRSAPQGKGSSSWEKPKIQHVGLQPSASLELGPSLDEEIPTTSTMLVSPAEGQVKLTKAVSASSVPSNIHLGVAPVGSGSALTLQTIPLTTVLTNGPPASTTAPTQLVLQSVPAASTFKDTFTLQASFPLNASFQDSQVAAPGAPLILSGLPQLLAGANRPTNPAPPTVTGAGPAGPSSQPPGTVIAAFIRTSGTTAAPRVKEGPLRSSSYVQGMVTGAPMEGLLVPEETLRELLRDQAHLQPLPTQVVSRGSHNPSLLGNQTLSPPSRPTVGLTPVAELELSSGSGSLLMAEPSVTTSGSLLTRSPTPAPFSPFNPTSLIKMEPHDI
# Summary of the method: as §1
# [6] = target: T3, ETV2 (Homo sapiens, UniProt O00321 1-342); settings: protein: recombinant; tags: N-terminal GST; dsDNA, one strand shown
# T3 sequence: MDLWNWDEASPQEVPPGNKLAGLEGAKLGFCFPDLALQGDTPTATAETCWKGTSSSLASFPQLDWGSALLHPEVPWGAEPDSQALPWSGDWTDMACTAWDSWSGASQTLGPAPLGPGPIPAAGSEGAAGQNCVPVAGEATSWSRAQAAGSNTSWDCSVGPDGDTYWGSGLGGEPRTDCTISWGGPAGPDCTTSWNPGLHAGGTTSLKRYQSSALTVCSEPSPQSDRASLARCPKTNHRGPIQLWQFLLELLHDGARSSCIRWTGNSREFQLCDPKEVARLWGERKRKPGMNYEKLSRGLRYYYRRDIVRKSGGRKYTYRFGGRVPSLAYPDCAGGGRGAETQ
# Summary of the method: as §1
# [7] = target: CRX (Homo sapiens, UniProt O43186 1-299); settings: protein: recombinant; tags: N-terminal GST; dsDNA, one strand shown
# Chain of CRX (O43186 whole entry): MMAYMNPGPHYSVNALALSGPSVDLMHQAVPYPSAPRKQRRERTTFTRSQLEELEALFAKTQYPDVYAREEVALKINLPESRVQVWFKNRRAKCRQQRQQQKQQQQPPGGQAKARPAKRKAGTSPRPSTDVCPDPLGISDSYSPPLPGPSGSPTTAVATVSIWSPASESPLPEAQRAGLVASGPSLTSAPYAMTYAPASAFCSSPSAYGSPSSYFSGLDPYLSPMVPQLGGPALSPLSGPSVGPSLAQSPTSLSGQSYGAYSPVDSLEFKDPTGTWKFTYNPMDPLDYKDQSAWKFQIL
# Summary of the method: as §1
# [8] = target: ETV1 (Homo sapiens, UniProt P50549 1-477); settings: protein: recombinant; tags: N-terminal GST; dsDNA, one strand shown
# Chain of ETV1 (P50549 whole entry): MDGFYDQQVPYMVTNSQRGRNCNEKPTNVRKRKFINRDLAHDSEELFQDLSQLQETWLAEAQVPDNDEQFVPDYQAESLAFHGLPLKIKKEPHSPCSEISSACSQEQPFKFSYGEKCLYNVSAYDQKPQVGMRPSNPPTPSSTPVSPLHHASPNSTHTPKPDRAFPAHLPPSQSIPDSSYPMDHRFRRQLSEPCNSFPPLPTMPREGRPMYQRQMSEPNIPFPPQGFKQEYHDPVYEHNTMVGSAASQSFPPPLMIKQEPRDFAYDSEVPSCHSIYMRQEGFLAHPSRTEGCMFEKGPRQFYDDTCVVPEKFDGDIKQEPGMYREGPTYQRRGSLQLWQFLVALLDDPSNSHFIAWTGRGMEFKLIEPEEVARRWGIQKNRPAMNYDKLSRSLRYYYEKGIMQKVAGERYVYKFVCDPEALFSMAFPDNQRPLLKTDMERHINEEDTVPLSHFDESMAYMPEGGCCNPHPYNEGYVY
# Summary of the method: as §1
# [9] = target: T4, ERF (Homo sapiens, UniProt P50548 1-548); settings: protein: recombinant; tags: N-terminal GST; dsDNA, one strand shown
# T4 sequence: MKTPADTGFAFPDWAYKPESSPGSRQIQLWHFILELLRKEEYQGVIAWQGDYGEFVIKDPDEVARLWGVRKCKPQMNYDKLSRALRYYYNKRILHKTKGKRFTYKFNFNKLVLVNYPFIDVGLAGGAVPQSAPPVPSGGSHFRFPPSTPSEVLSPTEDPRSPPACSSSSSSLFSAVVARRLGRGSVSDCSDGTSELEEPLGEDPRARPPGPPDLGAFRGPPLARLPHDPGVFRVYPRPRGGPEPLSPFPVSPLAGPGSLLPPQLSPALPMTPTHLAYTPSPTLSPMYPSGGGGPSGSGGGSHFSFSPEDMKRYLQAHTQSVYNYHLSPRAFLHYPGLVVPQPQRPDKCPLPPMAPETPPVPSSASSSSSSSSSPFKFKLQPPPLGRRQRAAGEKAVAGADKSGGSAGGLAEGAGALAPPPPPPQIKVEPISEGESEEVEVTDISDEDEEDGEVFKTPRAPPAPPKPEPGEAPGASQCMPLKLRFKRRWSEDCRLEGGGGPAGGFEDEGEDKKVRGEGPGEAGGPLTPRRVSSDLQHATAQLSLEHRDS
# Summary of the method: as §1
# [10] = target: T5, ETV3L (Homo sapiens, UniProt Q6ZN32 1-361); settings: protein: recombinant; tags: N-terminal GST; dsDNA, one strand shown
# T5 sequence: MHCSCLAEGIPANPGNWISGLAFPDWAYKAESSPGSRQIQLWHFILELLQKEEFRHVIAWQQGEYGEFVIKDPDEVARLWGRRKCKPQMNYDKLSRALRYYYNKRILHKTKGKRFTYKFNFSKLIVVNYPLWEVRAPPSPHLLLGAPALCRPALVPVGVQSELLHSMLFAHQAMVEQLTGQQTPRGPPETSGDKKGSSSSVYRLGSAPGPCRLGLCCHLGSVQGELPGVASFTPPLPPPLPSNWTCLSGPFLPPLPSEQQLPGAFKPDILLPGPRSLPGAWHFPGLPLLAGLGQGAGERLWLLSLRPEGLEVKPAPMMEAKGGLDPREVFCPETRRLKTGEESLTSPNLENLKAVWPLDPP
# Summary of the method: as §1
# [11] = target: T6, ETS2 (Homo sapiens, UniProt P15036 1-469); settings: protein: recombinant; tags: N-terminal GST; dsDNA, one strand shown
# T6 sequence: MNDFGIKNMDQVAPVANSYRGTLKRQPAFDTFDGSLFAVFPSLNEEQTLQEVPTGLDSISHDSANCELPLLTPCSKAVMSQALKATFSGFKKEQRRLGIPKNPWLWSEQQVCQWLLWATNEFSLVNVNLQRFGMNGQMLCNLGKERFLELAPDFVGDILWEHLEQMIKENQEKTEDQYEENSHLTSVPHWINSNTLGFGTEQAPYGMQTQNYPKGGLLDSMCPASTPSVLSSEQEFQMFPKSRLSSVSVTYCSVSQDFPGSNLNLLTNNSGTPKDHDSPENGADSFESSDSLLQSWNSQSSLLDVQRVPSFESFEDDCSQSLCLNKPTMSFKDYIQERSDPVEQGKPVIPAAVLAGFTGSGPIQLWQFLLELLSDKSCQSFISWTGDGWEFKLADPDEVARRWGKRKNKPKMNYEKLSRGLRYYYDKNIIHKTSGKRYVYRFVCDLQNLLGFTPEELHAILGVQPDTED
# Summary of the method: as §1
# [12] = target: T7, SPDEF (Homo sapiens, UniProt O95238 1-335); settings: protein: recombinant; tags: N-terminal GST; dsDNA, one strand shown
# T7 sequence: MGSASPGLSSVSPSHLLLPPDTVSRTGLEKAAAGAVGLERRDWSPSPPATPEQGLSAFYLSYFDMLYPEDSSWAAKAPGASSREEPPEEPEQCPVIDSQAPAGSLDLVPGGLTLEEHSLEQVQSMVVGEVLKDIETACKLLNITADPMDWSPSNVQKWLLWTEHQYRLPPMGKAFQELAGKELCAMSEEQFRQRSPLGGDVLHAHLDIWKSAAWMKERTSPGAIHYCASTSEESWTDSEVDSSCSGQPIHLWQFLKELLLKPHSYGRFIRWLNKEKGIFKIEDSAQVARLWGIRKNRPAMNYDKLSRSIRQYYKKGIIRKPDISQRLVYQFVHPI
# Summary of the method: as §1
# [13] = target: T8, ETV7 (Homo sapiens, UniProt Q9Y603 1-341); settings: protein: recombinant; tags: N-terminal GST; dsDNA, one strand shown
# T8 sequence: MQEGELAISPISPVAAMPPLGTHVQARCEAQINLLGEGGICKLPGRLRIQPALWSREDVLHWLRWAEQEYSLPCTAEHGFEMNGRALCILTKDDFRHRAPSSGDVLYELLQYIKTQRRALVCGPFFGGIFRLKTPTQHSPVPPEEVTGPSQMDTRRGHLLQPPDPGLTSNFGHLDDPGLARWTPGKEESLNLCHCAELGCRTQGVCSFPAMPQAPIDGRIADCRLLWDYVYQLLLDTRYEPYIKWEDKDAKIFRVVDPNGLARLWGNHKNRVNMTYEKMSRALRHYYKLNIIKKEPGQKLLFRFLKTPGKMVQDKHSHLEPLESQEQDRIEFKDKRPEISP
# Summary of the method: as §1
# [14] = target: T9, ETV3 (Homo sapiens, UniProt P41162-2 1-143); settings: protein: recombinant; tags: N-terminal GST; dsDNA, one strand shown
# T9 sequence: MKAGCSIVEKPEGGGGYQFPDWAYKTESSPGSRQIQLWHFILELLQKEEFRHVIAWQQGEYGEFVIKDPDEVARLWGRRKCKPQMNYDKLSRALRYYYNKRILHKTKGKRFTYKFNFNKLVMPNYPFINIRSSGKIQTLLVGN
# Summary of the method: as §1
# [15] = target: ETV6 (Homo sapiens, UniProt P41212 1-452); settings: protein: recombinant; tags: N-terminal GST; dsDNA, one strand shown
# Chain of ETV6 (P41212 whole entry): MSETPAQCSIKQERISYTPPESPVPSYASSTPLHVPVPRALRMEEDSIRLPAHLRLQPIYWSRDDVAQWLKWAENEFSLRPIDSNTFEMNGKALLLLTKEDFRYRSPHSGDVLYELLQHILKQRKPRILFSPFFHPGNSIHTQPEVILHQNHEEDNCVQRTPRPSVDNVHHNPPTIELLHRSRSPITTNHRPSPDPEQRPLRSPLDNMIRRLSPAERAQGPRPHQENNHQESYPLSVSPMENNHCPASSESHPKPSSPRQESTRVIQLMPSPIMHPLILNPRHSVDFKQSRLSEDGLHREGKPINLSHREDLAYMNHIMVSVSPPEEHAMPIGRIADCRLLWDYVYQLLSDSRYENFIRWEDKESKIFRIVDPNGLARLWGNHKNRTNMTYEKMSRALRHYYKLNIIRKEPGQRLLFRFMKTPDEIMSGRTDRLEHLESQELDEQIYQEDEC
# Summary of the method: as §1
sequence,measurement,setting,value
CGAGCT,binding signal,[1],"1.03 fold enrichment (6-mer frequency, TF over GST control)"
same,binding signal,[2],"1.01 fold enrichment (6-mer frequency, TF over GST control)"
same,binding signal,[3],"1.24 fold enrichment (6-mer frequency, TF over GST control)"
same,binding signal,[4],"1.25 fold enrichment (6-mer frequency, TF over GST control)"
same,binding signal,[5],"1.07 fold enrichment (6-mer frequency, TF over GST control)"
same,binding signal,[6],"1.05 fold enrichment (6-mer frequency, TF over GST control)"
same,binding signal,[7],"1.04 fold enrichment (6-mer frequency, TF over GST control)"
same,binding signal,[8],"1.15 fold enrichment (6-mer frequency, TF over GST control)"
same,binding signal,[9],"1.09 fold enrichment (6-mer frequency, TF over GST control)"
same,binding signal,[10],"1.02 fold enrichment (6-mer frequency, TF over GST control)"
same,binding signal,[11],"1.07 fold enrichment (6-mer frequency, TF over GST control)"
same,binding signal,[12],"1.04 fold enrichment (6-mer frequency, TF over GST control)"
same,binding signal,[13],"1.02 fold enrichment (6-mer frequency, TF over GST control)"
same,binding signal,[14],"1.06 fold enrichment (6-mer frequency, TF over GST control)"
same,binding signal,[15],"1.01 fold enrichment (6-mer frequency, TF over GST control)"
